Test results published in the supplement of paper PMC6992640.
± gives the standard deviation of the averaged measurements.

Tests used:
Assay in all cases: cell viability (% of vehicle); higher = less cytotoxic
Details in all cases: 10 µM; 72 h
HCI01 = test system: HCI01 (cells of a triple-negative basal-like breast cancer xenograft)
HCI03 = test system: HCI03 (cells of an ER-positive luminal breast cancer xenograft)
HCI09 = test system: HCI09 (cells of a triple-negative luminal androgen receptor type breast cancer xenograft)
HCI11 = test system: HCI11 (cells of an ER-positive luminal breast cancer xenograft)
HCI13 = test system: HCI13 (cells of an ER-positive luminal breast cancer xenograft)
HCI16 = test system: HCI16 (cells of a triple-negative basal-like breast cancer xenograft)
UCD52 = test system: UCD52 (cells of a triple-negative basal-like breast cancer xenograft)
WHIM2 = test system: WHIM2 (cells of a triple-negative basal-like breast cancer xenograft)
WHIM30 = test system: WHIM30 (cells of a triple-negative basal-like breast cancer xenograft)
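Note: PDX cells carrying CMV promoter-driven luciferase, viability read as total photon flux per second by IVIS imaging following D-luciferin, vehicle control 0.1% DMSO.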

SMILES	cell viability (HCI01)	cell viability (HCI03)	cell viability (HCI09)	cell viability (HCI11)	cell viability (HCI13)	cell viability (HCI16)	cell viability (UCD52)	cell viability (WHIM2)	cell viability (WHIM30)
CN(C)CCC(c1ccccc1)c1ccccn1.O=C(O)C=CC(=O)O (centres undefined) [Pheniramine Maleate]	111 ± 10	123	108 ± 34	101	94.008 ± 0.0093	132	117 ± 27	97.8 ± 24	124 ± 14
NC(=O)c1cccnc1 [Nicotinamide]	95.4 ± 11	114	95.5 ± 14	99.9	110 ± 5	107	99.57 ± 0.88	86.9 ± 12	94.7 ± 5.4
Clc1ccc(COC(Cn2ccnc2)c2ccc(Cl)cc2Cl)c(Cl)c1 (centres undefined) [Miconazole]	109 ± 41	87.6	62.3 ± 36	82	47.3 ± 10	120	74.4 ± 3	99.6 ± 24	128 ± 3.7
CN(C)CCN(Cc1ccccc1)c1ccccn1.Cl [Tripelennamine HCl]	89.8 ± 3.5	62.6	94.4 ± 2.5	80.6	89.3 ± 1.7	99.9	81.03 ± 0.58	111.1 ± 0.86	94.2 ± 7.7
C#CC1(OC(C)=O)CCC2C3CCC4=CC(OC(C)=O)CCC4C3CCC21C (centres undefined) [Ethynodiol diacetate]	136 ± 22	118	86.3 ± 5.5	73.4	142 ± 16	136	84.9 ± 5.6	107 ± 17	112 ± 16
N#CC1CC2CC2N1C(=O)C(N)C12CC3CC(CC(O)(C3)C1)C2 (centres undefined) [Saxagliptin]	95 ± 7.6	145	82.1 ± 5.7	89.2	85.7 ± 7	93.8	97.4 ± 5.6	123 ± 7.2	98 ± 2.8
c1cc(CN2CCCNCCNCCCNCC2)ccc1CN1CCCNCCNCCCNCC1 [Plerixafor (AMD3100)]	99.4 ± 11	86.8	92.6 ± 9.3	84.7	85.1 ± 4.1	87.9	92.3 ± 9.7	73 ± 11	110 ± 12
CNC(=C[N+](=O)[O-])NCCSCc1ccc(CN(C)C)o1.Cl [Ranitidine]	110 ± 5	125	112 ± 1.9	103	122 ± 6.4	122	89.9 ± 9.7	85.6 ± 2.9	113 ± 11
Cc1ncc(C[n+]2csc(CCO)c2C)c(N)n1.Cl.[Cl-] [Thiamine HCl (Vitamin B1)]	113 ± 8.6	143	103 ± 16	88.6	59.8 ± 11	103	122 ± 39	149 ± 25	143 ± 3.5
CCCC(CCC)C(=O)O.CCCC(CCC)C(=O)[O-].[Na+] [Divalproex Sodium]	112 ± 1.5	116	96.4 ± 23	111	114 ± 41	94.5	86.1 ± 2.9	80.1 ± 16	90.4 ± 14
COc1ccc2[n-]c(S(=O)Cc3ncc(C)c(OC)c3C)nc2c1.COc1ccc2[n-]c(S(=O)Cc3ncc(C)c(OC)c3C)nc2c1.[Mg+2] (centres undefined) [Esomeprazole Magnesium]	77 ± 60	143	84.6 ± 31	92.6	165 ± 18	112	99.55 ± 0.87	94.2 ± 9.3	181 ± 29
Nc1nc(=O)c2c(CCc3ccc(C(=O)NC(CCC(=O)[O-])C(=O)[O-])cc3)c[nH]c2[nH]1.[Na+].[Na+] (centres undefined) [Pemetrexed]	94.1 ± 3.5	102	88.7 ± 10	92.9	105 ± 5.3	105	93.4 ± 13	95.2 ± 9.6	130 ± 10
CCCCCCCCCCCCCCCCCCCCCCO [Docosanol (Abreua)]	82.8 ± 2.5	93.4	82.5 ± 8	95.6	97.3 ± 27	84.5	76.5 ± 11	81.8 ± 19	102 ± 3
Cc1ccc(C2OC(CO)C(O)C(O)C2O)cc1Cc1ccc(-c2ccc(F)cc2)s1 (centres undefined) [Canagliflozin]	114 ± 6.5	150	55.8 ± 27	108	77.3 ± 21	124	76 ± 9.2	65.5 ± 51	110 ± 5.9
CC(=O)N=c1sc(S(N)(=O)=O)nn1C [Methazolamide]	103 ± 7.7	114	92.5 ± 21	119	119 ± 9.3	122	93.9 ± 16	94.6 ± 3.6	97.7 ± 1.2
O=NN(CCCl)C(=O)NC1CCCCC1 [Lomustine]	94.4 ± 38	115	93.2 ± 13	95.2	83.2 ± 8.6	146	80.2 ± 12	91.3 ± 13	125 ± 10
CCc1nc(N)nc(N)c1-c1ccc(Cl)cc1 [Pyrimethamine]	111 ± 6.4	129	81.6 ± 8.9	121	105 ± 12	109	75.2 ± 2.4	119 ± 4.7	104 ± 1.9
CC(O)C1C(=O)N2C(C(=O)OCOC(=O)C(C)(C)C)=C(SC3CN(C4=NCCS4)C3)C(C)C12 (centres undefined) [Tebipenempivoxil]	130 ± 21	110	142 ± 85	115	101 ± 34	89.7	97.2 ± 11	112 ± 53	133 ± 17
CC(=O)SCC(Cc1ccccc1)C(=O)NCC(=O)OCc1ccccc1 (centres undefined) [Racecadotril]	106 ± 19	111	92.8 ± 9.8	93.3	114 ± 8.9	104	65.6 ± 16	92.8 ± 1.4	79.3 ± 9
O=C1NC(=O)[C@@H](c2c[nH]c3ccccc23)[C@H]1c1cn2c3c(cccc13)CCC2 [Tivantinib (ARQ 197)]	161 ± 20	81	51.5 ± 4.9	111	43.6 ± 9.6	125	81.8 ± 4.7	107 ± 11	147 ± 26
Brc1c(NC2=NCCN2)ccc2nccnc12.O=C(O)C(O)C(O)C(=O)O [Brimonidine Tartrate]	123 ± 9.2	125	78 ± 4.6	89.9	88.5 ± 4.5	124	90.8 ± 10	125 ± 25	98.4 ± 1.3

SMILES	cell viability (HCI01)	cell viability (HCI03)	cell viability (HCI09)	cell viability (HCI11)	cell viability (HCI13)	cell viability (HCI16)	cell viability (UCD52)	cell viability (WHIM2)	cell viability (WHIM30)
CC(=O)C1CCC2C3CCC4=CC(=O)CCC4(C)C3CCC12C (centres undefined) [Progesterone]	160 ± 12	108	77.8 ± 41	90.6	154 ± 6.9	113	88.9 ± 3.9	148 ± 41	123 ± 16
CS(=O)(=O)O.N#CC1(c2ccc(NC(=O)c3cccnc3NCc3ccncc3)cc2)CCCC1 [Apatinib]	140 ± 88	109	33.4 ± 8.3	65.4	65 ± 2	119	48.5 ± 6.5	85.3 ± 4.8	105 ± 19
CC(C)(C)NCC(O)COc1nsnc1N1CCOCC1.O=C(O)C=CC(=O)O (centres undefined) [Timolol Maleate]	115.9 ± 0.17	116	106 ± 5.1	107	89.5 ± 12	120	96.4 ± 1.9	93.1 ± 15	112 ± 6.8
CN(C)CCOC(c1ccccc1)c1ccccc1.Cl [Diphenhydramine HCl]	109 ± 18	123	87 ± 2.5	90.8	74 ± 3.2	118	84.2 ± 6.5	107 ± 32	116 ± 28
CN(C)CCCN1c2ccccc2CCc2ccccc21.Cl [Imipramine (hydrochloride)]	104 ± 14	88.1	84.9 ± 5.2	60	95.1 ± 1.8	119	90.4 ± 7.2	82.5 ± 12	79.7 ± 8.5
CCCCOc1ccc(OCCCN2CCOCC2)cc1.Cl [Pramoxine HCl]	137.9 ± 0.65	103	92.4 ± 8.4	112	83.5 ± 24	116	79.6 ± 6	166 ± 12	133 ± 23
Cc1nccn1CC1CCc2c(c3ccccc3n2C)C1=O.Cl (centres undefined) [Ondansetron HCl]	126 ± 18	123	93.6 ± 9.8	111	96.7 ± 2.7	104	80.3 ± 1	83.9 ± 22	128 ± 9.2
CC1=C(C(=O)O)N2C(=O)C(NC(=O)C(N)c3ccccc3)C2SC1 (centres undefined) [Cephalexin]	135 ± 38	122	86.6 ± 21	101	76.3 ± 2.8	113	114.8 ± 0.94	118 ± 12	111 ± 5.6
CCN(CC)CCOCCOC(=O)C(CC)(CC)c1ccccc1.O=C(O)CC(O)(CC(=O)O)C(=O)O [Oxeladin Citrate]	111.1 ± 1.1	92.7	143 ± 73	99.4	98.7 ± 22	122	84.9 ± 4.5	82.4 ± 24	119 ± 21
CCOC(=O)C(CCc1ccccc1)NC1CSC(c2cccs2)CN(CC(=O)O)C1=O.Cl (centres undefined) [Temocapril HCl]	80.7 ± 40	103	106 ± 31	82.3	116 ± 9.8	101	88.7 ± 3.7	99 ± 12	114 ± 13
OCCOCCN1CCN(C2=Nc3ccccc3Sc3ccccc32)CC1 [Quetiapine]	122 ± 13	109	94.9 ± 23	94.1	116 ± 8.1	94.1	101 ± 4	104 ± 5.5	131 ± 13
CC(C)(C)C(=O)C(Oc1ccc(Cl)cc1)n1ccnc1 (centres undefined) [Climbazole]	152 ± 37	115	89.7 ± 16	98.8	86.4 ± 8.3	131	96 ± 10	121 ± 6.3	120 ± 8.6
CN1CC(=O)N2[C@H](c3ccc4c(c3)OCO4)c3[nH]c4ccccc4c3C[C@@H]2C1=O [Tadalafil]	108 ± 1.5	150	90 ± 22	141	95.7 ± 3.2	88.4	96.7 ± 12	112 ± 3	105 ± 16
CNC(=O)C(NC(=O)C(CC(C)C)C(O)C(=O)NO)C(C)(C)C (centres undefined) [Marimastat]	138 ± 9.7	111	78.3 ± 3	118	72.6 ± 8.9	127	101 ± 16	105 ± 10	117 ± 13
CC(=O)[N-]S(=O)(=O)c1ccc(N)cc1.[Na+] [Sulfacetamide Sodium]	98.2 ± 1.3	86.1	87.3 ± 15	104	96.8 ± 5.9	79.7	72.9 ± 1.1	85.757 ± 0.01	109 ± 3.1
CC1C(NC(=O)C(=NOC(C)(C)C(=O)O)c2csc(N)n2)C(=O)N1S(=O)(=O)O (centres undefined) [Aztreonam]	104 ± 4.2	113	96.5 ± 6.8	109	118 ± 15	114	95.9 ± 3	84.4 ± 8.5	123 ± 30
Cc1c(OCC(F)(F)F)ccnc1CS(=O)c1nc2ccccc2[nH]1 (centres undefined) [Dexlansoprazole]	188 ± 46	149	94.9 ± 51	134	188 ± 57	170	143 ± 8.5	173 ± 16	186 ± 9.4
O=c1cc(O)c(Cl)c[nH]1 [Gimeracil]	96.4 ± 1.7	131	94 ± 19	112	123 ± 14	91	87.8 ± 3.9	102 ± 15	101 ± 17
CCOC(=O)C1=C(C)NC(C)=C(C(=O)OC)C1c1cccc(Cl)c1Cl (centres undefined) [Felodipine]	116 ± 5	117	118 ± 6.6	114	112 ± 15	97.9	88.5 ± 2.3	102 ± 10	124 ± 2.7
CCOC(=O)C1=C(C)NC(C)=C(C(=O)OC)C1c1cccc([N+](=O)[O-])c1 (centres undefined) [Nitrendipine]	111 ± 10	123	93.6 ± 17	112	104 ± 0.32	90.2	80.15 ± 0.7	95.6 ± 22	97.2 ± 5.3
